# Source: PubChem BioAssay
# Values without a mark were called inactive. The rule behind the calls is not given here.
# Assay: compounds distorting NS3 helicase fluorescence signal – biochemical, NIH Clinical Collection, artefact control for HCV NS3 helicase inhibitor project (AID 743272);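 note: HCV NS3 helicase with a Cy5 labelled single stranded DNA probe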
# Settings: fluorescence interference counterscreen, HCV NS3 helicase assay; hits give low values
smiles,measurement,value
CC#C[C@]1(O)CC[C@H]2[C@@H]3CCC4=CC(=O)CCC4=C3[C@@H](c3ccc(N(C)C)cc3)C[C@@]21C,fluorescence ratio,0.97
